Sampled rows, rich in hits. Any-hit rate of the full collection: about 2.8%.
MITF TRPM1 inh – inhibitors of MITF-dependent TRPM1 promoter reporter, primary screen, cell-based, SK-MEL-5, single point, luciferase | 330,000 tested, 0.83% active | inhibition, % at 12.5 µM | SK-MEL-5 TRPM1 promoter luciferase, 24 h;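 active means mean inhibition across replicates of 60% or more, whatever share of single replicates reaches that level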
Shn3 3UTR inh – reduction of Shn3 3'UTR firefly luciferase signal, primary screen, Schnurri-3 inhibitor project, cell-based, Clone20 osteoblasts, set 2; 360,000 tested, 0.52% active; Clone20 osteoblast Shn3 3'UTR firefly luciferase, 24 h; AID 588674, 2011; inhibition, % at 12.5 µM;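 active means mean inhibition of at least 75% with every replicate also reaching 75%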;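 further: 0% = median of neutral control wells and 100% = pilot-screen positive control compound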
KKLEB tox – cytotoxicity in KKLEB CF airway cells, primary screen, cytotoxicity control for CF NF-kB inhibitor project, cell-based, uHTS, fluorescence assay plates; KKLEB CF airway cells viability, ATPlite luminescence, overnight; hits give low values; cells stimulated with P. aeruginosa culture filtrate; activity change (cytotoxicity), % at 5 µM; 360,000 tested, 0.36% active;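 active means corrected activity change at or below -50% at 5 µM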
Peg3 promoter – Peg3 promoter-driven luciferase inhibitors, primary screen, cell-based, HeLa, luciferase luminescence; HeLa PEG-Prom luciferase reporter, overnight; inhibition, % at 20 µM; 360,000 tested, 1.7% active; AID 588405, 2011;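 active means inhibition of at least 50% at 20 µM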
HIF-2a block – HIF-2a reporter inhibitors, primary screen, luminescence, 786-0 RCC cells | inhibition, % at 18.8 µM | 786-0 RCC cells HIF-2a reporter, luciferase luminescence, overnight | 360,000 tested, 0.72% active | AID 624352, 2012;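 active means inhibition of the luminescence signal of 40% or more relative to plate controls, in a single-dose primary screen at 18.75 µM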
CF NFkB block – inhibitors of PAF-induced NF-kB signaling, primary screen, cell-based, GFP fluorescence, uHTS; KKLEB NF-kB-GFP reporter, GFP fluorescence overnight; 360,000 tested, 0.86% active; AID 588850, 2011; inhibition, % at 5 µM;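 active means at least 50% inhibition at 5 µM, scaled per plate between neutral and stimulator controls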;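 further: PAF is a Pseudomonas aeruginosa culture filtrate used as stimulus; plate controls were PAF-stimulated DMSO wells for no effect and unstimulated DMSO wells for full effect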
CF NFkB inh conf – inhibitors of PAF-induced NF-kB signaling, retest, confirmation, cell-based, GFP fluorescence, single concentration | shares compounds with CF NFkB block | KKLEB CF airway cells, overnight | inhibition, % at 5 µM | 1,300 tested, 64% active | AID 602472, 2012; in the data active means inhibition above about 40%;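 further: stimulus PAF is a Pseudomonas aeruginosa filtrate and not platelet activating factor; plate controls were DMSO wells with stimulus for no effect and unstimulated DMSO wells for full effect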
Mdm2 MdmX conf – retested Mdm2-MdmX interaction blockers, confirmation, cell-based, luminescence, single concentration, set 2; shares compounds with HIF-2a block; SaOS-2 split-luciferase Mdm2/MdmX complementation; inhibition, % at 8 µM; 740 tested, 99% active; AID 504601, 2011;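 active means mean inhibition of the luminescence signal across two replicates at or above 26 percent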
Target sequence (O15151 whole entry, looked up): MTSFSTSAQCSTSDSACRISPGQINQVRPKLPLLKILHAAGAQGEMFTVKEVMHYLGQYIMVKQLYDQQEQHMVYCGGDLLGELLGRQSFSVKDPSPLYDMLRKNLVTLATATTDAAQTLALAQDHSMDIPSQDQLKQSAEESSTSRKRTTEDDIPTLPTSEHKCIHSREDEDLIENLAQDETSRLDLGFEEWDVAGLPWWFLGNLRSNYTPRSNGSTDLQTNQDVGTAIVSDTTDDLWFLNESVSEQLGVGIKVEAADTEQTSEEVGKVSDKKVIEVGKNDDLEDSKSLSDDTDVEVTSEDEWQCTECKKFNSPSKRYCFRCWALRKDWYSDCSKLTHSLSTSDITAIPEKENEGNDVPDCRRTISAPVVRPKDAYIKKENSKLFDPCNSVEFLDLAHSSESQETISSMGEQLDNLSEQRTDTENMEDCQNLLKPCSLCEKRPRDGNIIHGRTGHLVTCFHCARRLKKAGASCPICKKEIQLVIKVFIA
Target sequence (Q00987 whole entry, looked up): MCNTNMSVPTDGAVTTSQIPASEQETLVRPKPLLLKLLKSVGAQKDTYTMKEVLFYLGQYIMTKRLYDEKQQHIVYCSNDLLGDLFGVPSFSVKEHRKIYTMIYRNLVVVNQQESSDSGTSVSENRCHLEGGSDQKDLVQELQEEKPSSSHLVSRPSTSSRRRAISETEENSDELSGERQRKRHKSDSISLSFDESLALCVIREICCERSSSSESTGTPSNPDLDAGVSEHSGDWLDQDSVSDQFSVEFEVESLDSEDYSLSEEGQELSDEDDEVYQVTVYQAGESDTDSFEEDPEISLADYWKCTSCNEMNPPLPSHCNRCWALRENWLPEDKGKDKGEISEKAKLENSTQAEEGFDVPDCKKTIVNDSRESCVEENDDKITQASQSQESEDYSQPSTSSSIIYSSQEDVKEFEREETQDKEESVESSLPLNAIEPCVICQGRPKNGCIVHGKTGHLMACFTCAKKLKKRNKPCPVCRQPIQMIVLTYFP
HIF-2a inh conf – HIF-2a reporter inhibitor retest, confirmation, luminescence, 786-0 RCC cells; 1,800 tested, 56% active; HIF-2a luciferase reporter luminescence, overnight; shares compounds with HIF-2a block; inhibition, % at 18.8 µM;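 active means mean inhibition across four replicates of at least 40 percent at the single tested concentration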
HIF-1a counter – HIF-1a luciferase reporter signal reduction – MiaPaCa-2 cells, single concentration, counter-screen for HIF-2a inhibitor project, confirmation. shares compounds with HIF-2a block. MiaPaCa-2 HIF-1a luciferase reporter, desferoxamine, overnight. inhibition, % at 18.8 µM. 1,800 tested, 72% active;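 active means mean inhibition of the reporter signal across four replicates at the single tested dose of 50% or more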
Active calls of the source: *; x = no result given.

SMILES	MITF TRPM1 inh	Shn3 3UTR inh	KKLEB tox	Peg3 promoter	HIF-2a block	CF NFkB block	CF NFkB inh conf	HIF-2a inh conf	HIF-1a counter	others
O=C(c1cc(COc2ccc3ncccc3c2)on1)N1CCC(O)CC1	-7	48	-1	-53	-81	16	x	x	x
COc1ccc(OC)c(C2CC(=O)c3c([nH]c(C(=O)OC(C)C)c3C)C2)c1 (stereo not drawn)	21	25	-12	-30	-38	61*	86*	x	x
COc1cccc(NC(=O)Cn2nnc(C(=O)Nc3cc(Cl)ccc3OC)c2N)c1	3	-4	-36	19	0	56*	9	x	x
CCOc1cc(C(=O)N2CCC(CC3CC(c4ccc(Cl)cc4)=NO3)(C(=O)NCC3CCCCC3)CC2)cc(OCC)c1OCC (stereo not drawn)	18	34	-24	2	-1	8	x	x	x
O=C(O)c1ccccc1C(=O)Nc1ccc(S(=O)(=O)NC2CCCCC2)cc1	-21	23	-4	-3	2	11	x	x	x
c1cncc(CN2CCN(c3cc(-c4cnc5ccccc5c4)nc4ccnn34)CC2)c1	x	-4	2	-3	-15	2	x	x	x
C=C(CCC(=O)c1ccccc1)C(=O)c1ccccc1	2	69	-40	63*	-50	80*	-63	x	x
O=C(Nc1ccc2nc3n(c(=O)c2c1)CCCCC3)c1cc([N+](=O)[O-])ccc1F	67*	96*	-46	108*	46*	71*	12	20	105*
COc1ccc(-c2cc(-c3nc4ccccn4c3NCc3ccccc3)ccc2OC)cc1	85*	97*	-30	100*	-77	71*	97*	x	x	Mdm2 MdmX conf=102*
O=C(COC(=O)c1ccccc1C(=O)c1ccc(Cl)c([N+](=O)[O-])c1)NC1CCCCCC1	100*	26	-27	104*	93*	86*	106*	-1	106*	Mdm2 MdmX conf=103*
Cc1cccc(C(=O)Oc2cccc3c(O)cccc23)c1	6	-37	-9	-34	11	-1	x	x	x
COc1ccccc1-c1cc(C(F)(F)F)nc(S(C)(=O)=O)n1	92*	97*	-47	105*	78*	69*	40*	68*	105*	Mdm2 MdmX conf=102*
C[C@@H]1CC=C[C@H]2[C@H]1C(=O)N(Cc1ccccc1)[C@H]2c1ccc2ccccc2c1Br	-1	9	-35	33	42*	74*	54*	23	72*
CCCCN(CCCC)c1ncnc2nc[nH]c12	-3	18	-19	6	34	53*	70*	x	x
COc1ccc(CNC(=O)C[C@H]2C[C@H](C(=O)N3CCCCC3)[C@@]3(CCc4ccccc4)c4[nH]c5ccc(Cl)cc5c4CCN3C2=O)cc1OC	30	24	-10	28	-27	51*	39	x	x
CC(Sc1nnc2ccccn12)C(N)=O (stereo not drawn)	-2	-5	9	-8	-14	-14	x	x	x
COc1ccc(C(=O)Oc2ccc(F)cc2C(=O)/C=C/c2ccc(OC)c(OC)c2)cc1	6	16	-15	19	4	12	x	x	x
Cn1nc(-c2ccccc2)cc1NC(=O)[C@@H]1O[C@H](CO)[C@H](O)[C@H](O)[C@H]1O	x	-1	7	-7	-10	4	x	x	x
CCOC(=O)N1CCN(CC(=O)Nc2nccs2)CC1	x	10	1	-7	18	6	x	x	x
C=C1C(=O)OC2CC1C(O)CC(C)=CCCC(C)=CC(O)CC2C (stereo not drawn)	95*	96*	-40	98*	94*	81*	97*	98*	107*
Cc1ccc(NC(N)=S)cc1C	8	-10	-3	3	4	-9	x	x	x
CC(C)n1cnc2c(Nc3cccc(Cl)c3)nc(NCCCO)nc21	31	-8	-14	33	-66	45	x	x	x
N#C/C(=C\c1ccc(F)c(F)c1)C(=O)NC1CCCCC1	3	2	-18	8	28	52*	16	x	x
COc1cccc(N2CCN(S(=O)(=O)c3ccc(-n4cnnn4)cc3)CC2)c1	4	-12	1	9	2	13	x	x	x
COc1ccccc1NC(=O)NC1CCS(=O)(=O)C1 (stereo not drawn)	8	-14	0	-1	5	-9	x	x	x
SMILES	MITF TRPM1 inh	Shn3 3UTR inh	KKLEB tox	Peg3 promoter	HIF-2a block	CF NFkB block	CF NFkB inh conf	HIF-2a inh conf	HIF-1a counter	others
O=C(Oc1ccc(F)cc1C(=O)/C=C/c1cccs1)c1cccc([N+](=O)[O-])c1	28	4	1	18	28	50*	60*	x	x
C=CCOc1ccc2nc(NC(=O)OC)[nH]c2c1	12	-19	-32	-72	-50	34	x	x	x
S=C(Nc1ccc(Br)cc1Cl)N1CCCC1	-85	-81	3	-165	-241	7	x	x	x
Cn1nc(C2CC2)cc1NC(=O)C1(C)CCN1C(=O)Cc1ccc(-c2ccccc2)cc1 (stereo not drawn)	x	39	-7	30	6	4	x	x	x
O=C(CSc1nc2ccccc2c(=O)n1CCCN1CCOCC1)Nc1ccc(Br)cc1	-10	3	0	-7	-3	-14	x	x	x
COc1ccc(-c2cc(NC=O)c3ncc(-c4ccc(OC)c(OC)c4)n3c2)c(OC)c1	x	37	-28	47	10	60*	87*	x	x

Screens: PubChem, several laboratories
